The source of these data is PubChem BioAssay (NCI).

The panel holds about 83,000 compounds, 20% with a hit somewhere; the sample as a whole holds those more often.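 Results are percent growth after 48 hours of single-concentration exposure. 100 means growth as in untreated cells, lower positive values show inhibition; negative values down to -100 show cell death.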 A number with no mark means an inactive call. The source made the active and inactive calls. How the source made its calls: active means growth percent below 10; inactive means the rest.

Holding throughout (assay): NCI-60 one-dose screen, 48 h (100 = growth as untreated, 0 = no growth, -100 = all killed)
In assay [1] the test system is EKVX NSCLC. The note with it: 10 µM unless noted.
In assay [2] the test system is SN12C renal. The note with it: 10 µM unless noted.
The subject of assay [3] is UO-31 renal. The note with it: 10 µM unless noted.
The subject of assay [4] is TK-10 renal. The note with it: 10 µM unless noted.
Assay [5] relates to ACHN renal. Particulars: 10 µM unless noted.
Assay [6] concerns CAKI-1 renal. Particulars: 10 µM unless noted.
Assay [7] has as its system A498 renal. The note with it: 10 µM unless noted.
Assay [8] relates to CCRF-CEM leukemia. The note with it: 10 µM unless noted.
For assay [9], the system named is MOLT-4 leukemia. The note with it: 10 µM unless noted.
The test system of assay [10] is SR leukemia. The note with it: 10 µM unless noted.
Assay [11] relates to RPMI-8226 leukemia. Particulars: 10 µM unless noted.
Assay [12] concerns OVCAR-8 ovarian. The note with it: 10 µM unless noted.
For assay [13], the system named is OVCAR-5 ovarian. Particulars: 10 µM unless noted.
The subject of assay [14] is OVCAR-4 ovarian. Particulars: 10 µM unless noted.
Assay [15] relates to SK-OV-3 ovarian. Particulars: 10 µM unless noted.
Assay [16] relates to IGROV1 ovarian. The note with it: 10 µM unless noted.
The subject of assay [17] is OVCAR-3 ovarian. The note with it: 10 µM unless noted.
The test system of assay [18] is NCI/ADR-RES ovarian. Particulars: 10 µM unless noted.
For assay [19], the system named is HS 578T breast. Particulars: 10 µM.

In the case of `CC[C@@H]1C(=O)N(C)c2cnc(Nc3ccc(C(=O)NC4CCN(C)CC4)cc3OC)nc2N1C1CCCC1`, the growth was 31.6% in assay [1]; 2.27% (active) in assay [2]; 13.4% in assay [3]; 14.9% in assay [4]; 21.2% in assay [5]; 23% in [6]. Besides, the growth in assay [7] is -28.3% (active); in [8] it was -0.208% (active); in [9] it was -14% (active); in assay [10] it was -20.7% (active); in assay [11] it was -40.6% (active); in assay [12], 21.4%. In addition, the growth in assay [13] is 17.3%; in assay [14], 35.3%; in assay [15] it was -64.3% (active); in [16], -0.189% (active); in assay [17] it was 13.1%; in assay [18] it was 24%.

Turning to `CC/C(=C(/c1ccc(Cl)cc1)c1ccc(OCCN2CCCCC2)cc1)c1ccc(Cl)cc1`, the growth in assay [1] is 57.4%; in assay [2], 76.5%; in [3], 58.8%; in assay [4], 90.8%; in assay [5] it was 91.2%; in assay [6] it was 74.4%. Moreover, the growth was 94% in assay [7]; 50.6% in [8]; 69.2% in assay [9]; 5.18% (active) in [10]; 76.3% in assay [11]; 81.4% in [12]. The growth was 79.9% in assay [13]; 63.9% in assay [14]; 83.7% in assay [15]; 91.7% in assay [16]; 78.7% in [17]; 84.9% in assay [18].

As to `Cc1cc(C(=O)Nc2cc(Oc3ccc4nc(NC(=O)C5CC5)cn4n3)ccc2C)n(C)n1`, the growth in [1] was 58.8%; in [2] it was 37.8%; in assay [3] it was 14.4%; in assay [4] it was 27.4%; in assay [5] it was 37.3%; in [6] it was 23.8%. The growth in assay [7] is -39.2% (active); in [8] it was 29.9%; in assay [9], 32.6%; in assay [10], 29.5%; in assay [11] it was 48.6%; in assay [12], 30.2%. Also, the growth in assay [13] was 11.6%; in assay [14] it was 49%; in assay [15], 17.9%; in assay [16], 12%; in [17], 52.8%; in [18] it was 60.2%.

For the compound `O=C(Cc1ccc(/C=C/C(=O)c2ncc[nH]2)cc1)Nc1ccc(S(F)(F)(F)(F)F)cc1`, the growth was 96.9% in assay [1]; 80.3% in assay [2]; 60.7% in assay [3]; 107% in assay [4]; 95.8% in [5]; 81.7% in assay [6]. In addition, the growth was 88.3% in assay [7]; 41.9% in [8]; 53.4% in assay [9]; 4.88% (active) in [10]; -17.6% (active) in [11]; 88.2% in assay [12]. Further, the growth is 86.8% in assay [13]; 93.2% in assay [14]; 101% in assay [15]; 52.8% in [16]; 80.3% in [17]; 97.2% in [18].

For the compound `C#Cc1cccc(Nc2ncnc3cc4c(cc23)OCCOCCOCCO4)c1`, the growth was 42.5% in assay [1]; 42% in assay [2]; 27.2% in [3]; 7.84% (active) in [4]; 16.3% in assay [5]; 28.4% in assay [6]. The growth in [7] was 24.1%; in assay [8], 73.3%; in assay [9], 53.3%; in assay [10] it was 53.5%; in assay [11] it was 70%; in assay [12], 53.9%. Also, the growth in [13] is 60.4%; in [14], 63.2%; in assay [15], -17% (active); in assay [16] it was 15.2%; in assay [17] it was 40.9%; in assay [18], 58.5%.

For `Cc1cc2c(F)c(Oc3ncnn4cc(OC[C@@H](C)OC(=O)[C@H](C)N)c(C)c34)ccc2[nH]1`, the growth in [1] is 61.2%; in assay [2], 55.6%; in assay [3], 36.3%; in assay [4], 35.6%; in assay [5], 46.8%; in assay [6], 48.8%. In addition, the growth in assay [7] was 21.7%; in assay [8], 45.4%; in [9], 48.3%; in [10], 18.5%; in [11], 47.1%; in [12] it was 61.7%. For the same compound, the growth is 25.8% in [13]; 65.5% in [14]; 73.9% in assay [15]; 20.8% in [16]; 81.1% in [17]; 90.5% in [18].

`CC#CC(=O)N1CCC[C@H]1c1nc(-c2ccc(C(=O)Nc3ccccn3)cc2)c2c(N)nccn12`: the growth was 92.1% in assay [1]; 72.3% in [2]; 79% in assay [3]; 72.8% in assay [4]; 73.6% in assay [5]; 72.9% in [6]. The growth was 111% in assay [7]; 71.5% in [8]; 89.4% in [9]; 68.3% in assay [10]; 79.7% in [11]; 77.8% in [12]. For the same compound, the growth in [13] was 78.5%; in assay [14] it was 99.5%; in assay [15], -0.746% (active); in [16], 64.8%; in [17], 86.5%; in [18], 94.3%.

Take `O=C(O)c1ccc(Nc2ncc3c(n2)-c2ccc(Cl)cc2C(c2c(F)cccc2F)=NC3)cc1`: the growth in assay [1] is 80.1%; in [2], 62.8%; in assay [3], 41.8%; in assay [4] it was 40.1%; in assay [5], 49%; in assay [6] it was 47.6%. The growth is 25.3% in [7]; 36.6% in [8]; 44.6% in assay [9]; 24.2% in assay [10]; 47.7% in assay [11]; 43% in assay [12]. Moreover, the growth in [13] was 59.3%; in [14], 79.6%; in assay [15] it was 59.7%; in assay [16], 41.8%; in assay [17] it was 64.5%; in assay [18], 55.4%.

On to `Cc1nn(-c2ccccc2)c2c1N=c1s/c(=C\c3cn(-c4ccccc4)nc3-c3ccc(Cl)cc3)c(=O)n1C(C)N2` (stereo unspecified), for which the growth in assay [1] was 84.8%; in assay [2], 91.5%; in [3] it was 70.1%; in assay [4] it was 152%; in [5], 83.7%; in assay [6], 83.6%. In addition, the growth in assay [7] is 123%; in assay [8], 110%; in [9], 95.3%; in assay [10], 123%; in assay [11], 49%; in assay [13], 101%. For the same compound, the growth is 93.2% in [14]; 102% in [15]; 109% in assay [17]; 87.8% in [19]; 97.8% in [18].
